The record followed here is PubChem BioAssay (NCATS).

Structures are written as SMILES. Several values for one entry are separate records, joined by “and”; a condition that tells them apart may be missing. Identical values can stand only once. Records with an inconclusive call do not appear. Values without a mark were called inactive. Activity calls are given as the source filed them. The call rests on the fitted dose curve; in most records, active means well fitted inhibition curve with a large enough effect; inconclusive means small, poorly fitted or top-dose-only effect; inactive means flat fitted curve, though single readings scatter.

In one assay the test system is CRL-7250. The experiment in a line: Cytotoxic Profiling of Annotated Libraries Using Quantitative High-Throughput Screening (AID 1296008). Further: potency means the concentration at half of the fitted maximal effect. On max response: on the % scale 0 is the no-effect control and ±100 the full control effect. Particulars: Five cell lines viability, CellTiter-Glo ATP luminescence, 48-72 h; max response: active compounds read low. An outline of the steps:
(§1)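 Cytotoxicity was measured as CellTiter-Glo ATP luminescence, read after 10 min at room temperature. Compound treatment of the cells lasted 48 or 72 hr at 37 degrees Celsius in a qHTS format.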
A general note: Cellular ATP, detected with luciferase, serves as a proxy for viable cell number.

Assay [1] relates to HaCat. Described as above. Particulars: Five cell lines viability, CellTiter-Glo ATP luminescence, 48-72 h; max response: active compounds read low. Summed up: as §1
Another assay relates to KB-3-1. The description is as above. Particulars: Five cell lines viability, CellTiter-Glo ATP luminescence, 48-72 h; max response: active compounds read low. Summed up: as §1
A further assay deals with NIH3T3. The description is as above. The following applies: Five cell lines viability, CellTiter-Glo ATP luminescence, 48-72 h; max response: active compounds read low. Summed up: as §1
For assay [2], the system named is HACAT. The experiment in a line: qHTS assay to identify novel small-molecules to repurpose for Merkel cell carcinoma treatment (AID 1296009). Particulars: MCC and control cell lines, CellTiter-Glo viability, 72 h; at 44.8 µM (top of the series) unless noted. Summed up:
(§2)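 72 hr, 37 degree celsius; NPC 8-pt / MIPE 11-pt dose response; compound pinned in DMSO; CellTiter-Glo, 10 min RT, luminescence; normalized to no-cell and DMSO controls.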

In the next assay the test system is HEK293T. Described as above. The following applies: MCC and control cell lines, CellTiter-Glo viability, 72 h; series mostly up to 44.8 µM. An outline of the steps:
as §2

The next assay has as its system HEK293. The experiment in a line: Cytotoxic Profiling of Annotated Libraries Using Quantitative High-Throughput Screening (AID 1296008). Further: potency means the concentration at half of the fitted maximal effect. On max response: on the % scale 0 is the no-effect control and ±100 the full control effect. The following applies: Five cell lines viability, CellTiter-Glo ATP luminescence, 48-72 h; max response: active compounds read low. Summed up:
as §1
Further: nearly all actives have a fitted effect of over 60% in size.

`CCCNS(=O)(=O)Nc1ncnc(OCCOc2ncc(Br)cn2)c1-c1ccc(Br)cc1`: the results for the max response with CRL-7250 and with NIH3T3 were -8.99% and -4.31%, respectively. Further, the molecule was called inactive in the assay on HaCat [1], in the assay on KB-3-1 and in the assay with HACAT [2].
With `CNC(=O)c1ccc(Nc2cc(Nc3ccccc3S(=O)(=O)C(C)C)c3cc[nH]c3n2)nc1`, the Potency with CRL-7250 was 3.32 µM (active); in the assay on HaCat [1], 2.96 µM (active); in the assay with KB-3-1, 1.32 µM (active); in the assay with NIH3T3, 2.35 µM (active).
Turning to `O=C(NCc1ccccc1)[C@H](Cc1ccccc1)NC(=O)[C@@H]1O[C@@H]1C(=O)NCCc1ccc(O)cc1`, the outcome in the assay with CRL-7250, with HaCat [1] and in the assay on HACAT [2] was inactive. Moreover, the figures for the max response in the assay with KB-3-1 and with NIH3T3 were 8.9% and 3.87%, respectively.
As for `COc1ccc(C[C@@H](C)[C@@H](C)Cc2ccc(OC)c(OC)c2)cc1OC`, the values for the Potency with CRL-7250, in the assay with KB-3-1 and in the assay on NIH3T3 were 3.32 µM (active), 2.96 µM (active) and 2.35 µM (active), respectively. For the same molecule, the max response with HaCat [1] is 3.58%.
In the case of `CCc1cc(C(C)=NOCc2ccc(C3CCCCC3)c(C(F)(F)F)c2)ccc1CN1CC(C(=O)O)C1`, the max response with CRL-7250 is 2.27%; with NIH3T3 it was -5.84%. Moreover, the result in the assay with HaCat [1], in the assay on KB-3-1 and with HACAT [2] was inactive.
Take `OC[C@H]1OC(O)C[C@@H](O)[C@H]1O` (stereo not given in full): the molecule was classed as inactive with CRL-7250, with HaCat [1], in the assay on NIH3T3 and with HACAT [2]. Besides, the max response in the assay on KB-3-1 was 2.18%. Also, the Potency result in the assay with HEK293T was “inactive”.
Regarding `CCn1c(=O)c2c(nc(C=Cc3ccc(OC)c(OC)c3)n2C)n(CC)c1=O`, the max response was -2.94% in the assay with CRL-7250, -8.26% in the assay with HaCat [1] and 9.4% with KB-3-1. Also, the result in the assay on NIH3T3 was inactive.
As for `CCCCCCCN(CC)CCCC(O)c1ccc(NS(C)(=O)=O)cc1` (stereo not given), the max response with CRL-7250 was 0.839%; in the assay with KB-3-1 it was -6.17%; with NIH3T3, -1.95%. In addition, the molecule was classed as inactive in the assay on HaCat [1] and with HACAT [2].
Consider `C=C1C(=CC=C2CCC[C@]3(C)[C@@H]([C@H](C)CCCC(C)(C)O)CC[C@@H]23)C[C@@H](O)C[C@@H]1O`, for which the max response with CRL-7250 is -5.17%; in the assay with KB-3-1, -11.2%. The outcome in the assay on HaCat [1] and in the assay on HACAT [2] was inactive. The Potency in the assay on NIH3T3 is 0.0033 µM (active).
As for `CC(=O)C1=C(O)C=C2Oc3c(C(C)=O)c(O)c(C)c(O)c3C2(C)C1=O` (stereo not given), the outcome in the assay on CRL-7250, in the assay on HaCat [1], in the assay with KB-3-1, with NIH3T3 and in the assay with HACAT [2] was inactive. The Potency result in the assay with HEK293T was “inactive”.
In the case of `C[C@H](O)[C@@H]1C(=O)N2C(C(=O)O)=C(S[C@@H]3CN[C@H](CNS(N)(=O)=O)C3)[C@@H](C)[C@@H]12`, the max response with CRL-7250 was 4.32%. For the same molecule, the call with HaCat [1], in the assay on KB-3-1, with NIH3T3 and in the assay on HACAT [2] was inactive.
On to `CC[C@H]1OC(=O)[C@H](C)[C@@H](O[C@H]2C[C@@](C)(OC)[C@@H](O)[C@H](C)O2)[C@H](C)[C@@H](O[C@@H]2O[C@H](C)C[C@H](N(C)C)[C@@H]2O)[C@](C)(OC)C[C@@H](C)C(=O)[C@H](C)[C@@H](O)[C@]1(C)O`, for which the max response with CRL-7250 is 4.09%; in the assay on HaCat [1], 3.25%; in the assay with KB-3-1, -5.56%. In addition, in the assay on NIH3T3, the result was inactive.
In the case of `C[C@@]12C(=O)OC(=O)[C@@]1(C)C1CCC2O1`, the Potency with CRL-7250 was 5.26 µM (active); with HaCat [1] it was 26.4 µM (active); in the assay with KB-3-1 it was 7.43 µM (active); in the assay with NIH3T3 it was 13.2 µM (active).
Take `CC(N[C@H]1CCCC[C@H]1NC(=O)c1ccc(Cl)cc1)c1cccc2ccccc12` (stereo not given in full): the max response was 2.81% in the assay with CRL-7250, 1.61% in the assay with KB-3-1 and -12.9% in the assay on NIH3T3. Moreover, the molecule was classed as inactive in the assay with HaCat [1] and with HACAT [2].
For `COC(=O)C1C2CC3c4[nH]c5cc(OC)ccc5c4CCN3CC2CC(OC(=O)c2cc(OC)c(OC)c(OC)c2)C1OC` (stereo not given), the max response was -19.7% in the assay on CRL-7250, 3.89% in the assay on KB-3-1 and -9.23% in the assay on NIH3T3. The molecule was called inactive in the assay with HaCat [1] and in the assay with HACAT [2].
Consider `CC(C)C[C@H](NC(=O)[C@@H](NC(=O)c1cccc(-c2ccccc2)n1)[C@@H](C)O)B(O)O`, for which the Potency in the assay with CRL-7250 is 0.092 µM (active); in the assay with HaCat [1], 526 nM (active) and 580 nM (active); in the assay with KB-3-1, 187 nM (active) and 184 nM (active); in the assay on NIH3T3 it was 118 nM (active) and 116 nM (active).
For the molecule `COc1cc(OC)c(NC(=O)Nc2cc(C)on2)cc1Cl`, the max response with CRL-7250 is -0.274%; in the assay with KB-3-1, 3.5%; in the assay on NIH3T3, 2.83%. For the same molecule, the result in the assay with HaCat [1] and with HACAT [2] was inactive.
In the case of `Cc1cc(Nc2ncc3c(n2)N(C)C(=O)N(c2cc(NC(=O)c4cccc(C(F)(F)F)c4)ccc2C)C3)n(C)n1`, the Potency with CRL-7250 was 0.469 µM (active); in the assay with HaCat [1], 0.833 µM (active); with NIH3T3 it was 1.32 µM (active).
On to `CN1CCc2c(c3ccccc3n2Cc2ccc(C(=O)NO)cc2)C1`, for which, in the assay on CRL-7250, the max response is -28.2% and -9.31%. In addition, the Potency in the assay with KB-3-1 is 26.4 µM (active).
As to `O=C(O)C[C@H](O)C[C@H](O)C=Cc1c(C2CC2)nc2ccccc2c1-c1ccc(F)cc1`, the Potency was 0.662 µM (active) with CRL-7250, 4.69 µM (active) with HaCat [1] and 20.9 µM (active) with NIH3T3.
On to `CN(C)c1ccc2cc(C(=O)N[C@@H](CCCN=C(N)CCl)C(=O)NCc3ccccc3)ccc2c1`, for which, in the assay with CRL-7250, the Potency is 18.7 µM (active). Also, the max response in the assay with HaCat [1] is -9.24%; with NIH3T3 it was -19.2%.
As to `C=CC(=O)N1CCc2ccc(-n3c(=O)ccc4cnc5ccc(-c6cnn(C)c6)cc5c43)cc21`, the Potency in the assay on CRL-7250 was 3.72 µM (active); in the assay on KB-3-1, 4.18 µM (active).
In the case of `C#CCC(Cc1cnc2nc(N)nc(N)c2n1)c1ccc(C(=O)N[C@@H](CCC(=O)O)C(=O)O)cc1` (stereo not given in full), the Potency is 0.0418 µM (active) in the assay with HEK293, 3.32 µM (active) in the assay with HaCat [1], 0.146 µM (active) in the assay on KB-3-1 and 0.332 µM (active) in the assay with NIH3T3.
`CCCCCCCCc1ccc(CCC(N)(CO)CO)cc1`: the Potency in the assay on HEK293 is 26.4 µM (active); in the assay with HaCat [1], 18.7 µM (active).
